Data: PubChem BioAssay AID485344 (National Center for Advancing Translational Sciences (NCATS), 2010)
In all, about 340,000 compounds went through this assay and about 6,900 (2%) were called active. Cut-off read from the data, not from the text of the source: active = inhibition above about 30%; inactive = below that, where a call was filed. This excerpt belongs to a sample that is enriched for actives.

These compounds were tested against D(2) dopamine receptor (Homo sapiens) (UniProt P14416) (assay: HTS Assay for Allosteric Antagonists of the Human D2 Dopamine Receptor: Primary Screen for Antagonists). Conditions: HEK293 TREx D2 cells, calcium flux, dopamine EC80; at 10 µM; stronger effect = higher value.
In short: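 Compounds are added to dye-loaded, induced HEK293 T-REx cells coupled to calcium release via D2; after a 3 min kinetic read an EC80 dopamine stimulus is given and fluorescence is recorded for 3 more min.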
Note: 0% is about no effect.

Sequence of D(2) dopamine receptor (Homo sapiens) (P14416 whole entry, looked up): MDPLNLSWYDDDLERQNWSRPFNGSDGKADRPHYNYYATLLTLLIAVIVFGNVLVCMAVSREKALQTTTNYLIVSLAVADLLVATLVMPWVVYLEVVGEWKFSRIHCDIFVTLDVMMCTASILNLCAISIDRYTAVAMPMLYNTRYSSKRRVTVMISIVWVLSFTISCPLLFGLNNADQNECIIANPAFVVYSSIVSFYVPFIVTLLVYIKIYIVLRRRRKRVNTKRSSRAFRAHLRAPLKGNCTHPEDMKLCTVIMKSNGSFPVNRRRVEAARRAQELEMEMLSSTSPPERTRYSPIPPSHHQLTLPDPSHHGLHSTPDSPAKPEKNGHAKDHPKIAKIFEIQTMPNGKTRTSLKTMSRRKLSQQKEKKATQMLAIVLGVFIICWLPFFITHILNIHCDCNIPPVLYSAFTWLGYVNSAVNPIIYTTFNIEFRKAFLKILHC

Compound | inhibition
Cc1ccccc1NC(=O)COc1cccc2c1CCNC2=O | -0.505% (inactive)
Cc1cc(NC(=O)COc2ccc([N+](=O)[O-])cc2)no1 | -5.38% (inactive)
CN(CC(=O)Nc1ccc(Cl)cc1)CC(=O)Nc1cccc2ccccc12 | -6.32% (inactive)
COc1cccc(N2CC(NC(=O)c3ccc4ccccc4c3)CC2=O)c1 (stereo unspecified) | 34.4% (active)
CC(C)(C)C(=O)CSc1ccc(S(=O)(=O)N2CCCC2)cn1 | 5.12% (inactive)
COc1ccccc1NC(=O)COC(=O)COc1ccccc1F | -3.39% (inactive)
CCN(CC)C(=O)CN(c1cccc([N+](=O)[O-])c1)S(=O)(=O)c1ccccc1 | -8.71% (inactive)
Cc1ccc2oc(=O)c3cnn(CC(=O)N4CCN(c5ccccn5)CC4)c3c2c1 | -21.9% (inactive)
CCCCOC(=O)c1[nH]c(C)c(C(=O)OC)c1C | -12.8% (inactive)
CCCn1nnnc1NCc1ccc(OC)cc1 | -21.1% (inactive)
O=C(CCc1ccccc1)Nc1ncc([N+](=O)[O-])s1 | -6.9% (inactive)
COc1ccc(S(=O)(=O)NCC(c2ccc(C)cc2)N2CCN(C)CC2)cc1OC (stereo unspecified) | -15.8% (inactive)
CC(C)CN(C(=O)c1ccc2c(c1)OCO2)C1CCS(=O)(=O)C1 (stereo unspecified) | -6.59% (inactive)
O=C(CNc1ccccc1N1CCCC1=O)Nc1cc(Cl)ccc1-n1cncn1 | 8.23% (inactive)
Cc1ccc(Cl)cc1NC(=O)COC(=O)C1CCCCC1 | -6.03% (inactive)
CN(C)CCOC(=O)C(c1ccccc1)C1(O)CCCC1 (stereo unspecified) | 58.6% (active)
Cc1ccc(S(=O)(=O)NCCC(=O)NCc2ccc(Cl)cc2)cc1C | -19% (inactive)
Cc1ccc(-c2csc(NC(=O)C3=COCCO3)n2)cc1C | 1.39% (inactive)
COc1ccccc1CNS(=O)(=O)c1cc2c3c(c1)CCC(=O)N3CCC2 | -11.8% (inactive)
CC(=C1C(=O)c2ccccc2C1=O)N1CCN(c2ccccn2)CC1 | 56.1% (active)
N#Cc1ccc(C(=O)OCC(=O)NC(=O)NC2CCCCC2)cc1 | -34.5% (inactive)
O=C(CCNC(=O)c1ccccc1)Nc1nc2ccccc2s1 | 9.78% (inactive)
OC(COc1ccc2c(c1)CCC2)CN1CCN(c2cccc(Cl)c2)CC1 (stereo unspecified) | 39.2% (active)

Compound | inhibition
CCN(CC)S(=O)(=O)c1ccc(N2CCOCC2)c(NC(=O)c2ccc(=O)n(C)n2)c1 | -40.6% (inactive)
CCN(C(=O)CSc1ncnc2sccc12)c1c(N)n(Cc2ccccc2)c(=O)[nH]c1=O | -15.3% (inactive)
Cc1onc(C(=O)NN)c1-c1csc(COc2ccccc2)n1 | 20.6% (inactive)
Cc1ccc(S(=O)(=O)N2CCN(C(=O)COC(=O)c3c(C)cc(C)cc3C)CC2)c(C)c1 | -0.571% (inactive)
O=[N+]([O-])c1ccc(NCCCN2CCOCC2)c(Cl)c1 | -7.9% (inactive)
O=C(CNS(=O)(=O)c1ccccc1)N1CCN(C(=O)c2ccco2)CC1 | -2.75% (inactive)
COc1ccc(-c2nn(-c3ccccc3)cc2C(=O)Nc2nc(CC(C)=O)ns2)cc1 | 13.1% (inactive)
Cc1ccc(N(C(=O)CC2NC(=O)NC2=O)C2(C(=O)NC3CCCC3)CCCCC2)cc1 (stereo unspecified) | -9.9% (inactive)
Cc1ccccc1C(=O)NCC(c1ccco1)N1CCc2ccccc21 (stereo unspecified) | -18.5% (inactive)
CCCC1C(=O)N2C(N(C)C)=Nc3ccc(C)cc3N2C1=O (stereo unspecified) | -7.75% (inactive)
Cn1c(SCC(=O)c2cccs2)nnc1-c1ccco1 | -10.8% (inactive)
Cc1ccc(S(=O)(=O)N(C)CC(=O)OCC(=O)Nc2ccccc2)cc1 | -5.35% (inactive)
O=C(O)CSc1ccc(S(=O)(=O)N2CCCC2)cn1 | -7.84% (inactive)
O=[N+]([O-])c1ccccc1OCCCCN1CCCCC1 | 93.9% (active)
CCN1CCCC1CNc1ncnc2c1[nH]c1ccc(F)cc12 (stereo unspecified) | 39.5% (active)
CCn1c(=O)cc(OCC(=O)NCCCN2CCN(c3cccc(Cl)c3)CC2)c2ccccc21 | 78.9% (active)
COc1ccc2cc(C3=CC(=O)C[C@H](c4ccc5c(c4)OCO5)C3)ccc2c1 | 13.1% (inactive)
S=C(Nc1ccc(Br)cc1Cl)NC1CCN(Cc2ccccc2)CC1 | 70.2% (active)
CSc1nc(-c2ccco2)nn1C(=O)CCc1ccccc1 | 10.1% (inactive)
O=C1c2ccccc2C(=O)N1CCC#Cc1ccc2cc(C3(O)CCCCC3)oc(=O)c2c1 | -4.36% (inactive)
COc1ccccc1/C=C/C=N/NC(=O)CN1CCN(Cc2ccccc2)CC1 | -10.7% (inactive)
CC(=O)c1sc(NC(=O)CCN2C(=O)C3CC=CCC3C2=O)nc1-c1ccccc1 (stereo unspecified) | -8.46% (inactive)
CCCCN(C)c1ccc([N+](=O)[O-])cc1 | -0.645% (inactive)

Compound | inhibition
O=C(N/N=C/c1coc2ccccc2c1=O)c1cc2ccccc2o1 | -7.75% (inactive)
CC(C)(c1ccccc1)c1ccc(OCCN2CCCC2)cc1 | 0.0464% (inactive)
Cc1ccc(S(=O)(=O)NCCC(=O)NC2CCN(Cc3ccccc3)CC2)cc1 | 27.4% (inactive)
COc1ccccc1N1CCN(C(=O)c2ccc(Cl)c(S(=O)(=O)N3CCCC3)c2)CC1 | -0.604% (inactive)
CCOC(=O)N1CCN(Cc2nc3cc(NC(=O)CC)ccc3n2CC)CC1 | 3.26% (inactive)
O=C(Nc1cccc(C(=O)NC2CC2)c1)c1ccc(F)c(S(=O)(=O)N2CCOCC2)c1 | -7.88% (inactive)
Clc1ccc(C[n+]2cc(-c3ccccc3)n3c2CCC3)cc1 | -18.7% (inactive)
CC(C)n1ncc2c(C(=O)NCc3ccccc3CN(C)C)cc(C3CC3)nc21 | 79.9% (active)
OCC1(Cc2ccccc2)CCN(Cc2cc3ccccc3o2)CC1 | 94.6% (active)
CC1CN(CC(=O)NC(C)c2ccccc2)CC(C)O1 (stereo unspecified) | 5.75% (inactive)
NC(=O)CSc1c[nH]c2ccccc12 | -9.76% (inactive)
COc1ccc(CCC(C)N2CCc3ccccc3C2)cc1 (stereo unspecified) | 55% (active)
COCCn1c(C)cc(C(=O)COC(=O)CNC(=O)c2ccco2)c1C | -8.05% (inactive)
CC(=O)Oc1ccccc1C(=O)Nc1ncc([N+](=O)[O-])s1 | 35% (active)
C=CCc1ccccc1OCC(O)CN1CCN(CCO)CC1 (stereo unspecified) | -21.6% (inactive)
COc1ccc(CNC(=O)Cc2ccc(-c3ccccc3)cc2)cc1OC | 20.3% (inactive)
COc1ccc(C2C(C#N)=C(N)Oc3n[nH]c(C)c32)cc1CN1CCN(c2ccc(F)cc2)CC1 (stereo unspecified) | 53.9% (active)
CN1C(C(=O)NCC2CC2)CC2Cn3c(nc4ccccc43)C21 (stereo unspecified) | 6.56% (inactive)
CCCCc1ccc(NC(=O)CN2C(=O)NC(Cc3ccccc3)C2=O)cc1 (stereo unspecified) | 16.7% (inactive)
CCOC(=O)c1c(Cc2ccc(Cl)cc2)c[nH]c1C | -4.64% (inactive)
O=C(NC1CCCCCC1)C1CCN(C(=O)c2ccc(Cl)cc2)CC1 | -21.8% (inactive)
Cn1c(N)c(C(=O)COC(=O)COc2ccc(Cl)cc2)c(=O)n(C)c1=O | 20.2% (inactive)
O=C(CSc1nc(C2CC2)nc2ccccc12)Nc1ccc2c(c1)OCCO2 | 4.27% (inactive)

Compound | inhibition
CN(C)CCNC(=O)Cc1ccc([N+](=O)[O-])cc1 | -7.39% (inactive)
CC1(C)O[C@@H]2[C@H](O1)[C@@H](COS(=O)(=O)O)O[C@H]2n1cnc2c(=O)[nH]cnc21 | 10.8% (inactive)
CCN(c1ccccc1)S(=O)(=O)c1cccc(C(=O)NCc2ccccc2CN2CCOCC2)c1 | -43% (inactive)
c1ccc2cc3[nH]c(CN4CCCCC4)nc3cc2c1 | 58.4% (active)
COc1ccccc1OCC(=O)OCc1cc(-c2ccco2)on1 | 5.46% (inactive)
COc1ccc(-c2cc(C(=O)N(C)CC(=O)Nc3ccccc3Cl)c3ccccc3n2)cc1OC | 1.05% (inactive)
COC(=O)[C@]1(S(=O)(=O)c2ccccc2)C[C@@H]2ON=C(c3ccc(OC)cc3)[C@@H]2C1 | -8.41% (inactive)
COc1ccc(S(=O)(=O)N2CCOCC2)cc1NC(=O)CSc1cc(C)ccc1C | -16% (inactive)
O=C(Nc1ccccc1)Nc1nc2ccccc2s1 | 38.1% (active)
C#CCOCCOCCOCCNc1nc(N2CCN(C(=O)CCCCCCCCCCNC(=O)[C@H]([C@@H](C)CC)n3cc(CCCCN=C(N)N)nn3)CC2)nc(N2CCN(C(=O)CCCCCCCCCCNC(=O)[C@H](CO)n3cc(CCCSC)nn3)CC2)n1 | 1.17% (inactive)
Cc1cccc(OCC(O)CN2CCN(S(=O)(=O)c3ccc(C)cc3C)CC2)c1 (stereo unspecified) | -1.31% (inactive)
C/C(=N/NC(=O)c1ccc(NC(=O)c2ccc(F)cc2)cc1)c1ccccc1 | 14.8% (inactive)
CC(C)=CCC/C(C)=C/C(=O)O | 55.4% (active)
CCOc1ccc(C(C)=O)cc1COC(=O)CN1C(=O)NC2(CCCC2)C1=O | 5.14% (inactive)
CCCc1nc2ccccc2c(C(=O)OCc2nnc(-c3cc(OC)c(OC)c(OC)c3)o2)c1CC | 38% (active)
CC(=O)Nc1ccc(OCC(O)CN2CCN(c3ccccc3Cl)CC2)cc1 (stereo unspecified) | 76.3% (active)
CC(=O)Nc1ccc(NC(=O)COC(=O)c2ccccc2C(=O)c2ccccc2)cc1 | 11.9% (inactive)
COc1ccc(CCC(=O)N2CCN(S(=O)(=O)c3ccc(OC)cc3)CC2)cc1 | -16.3% (inactive)
CC1CN(c2nc(Nc3ccccc3)nc(N)c2[N+](=O)[O-])CC(C)O1 (stereo unspecified) | 13.4% (inactive)
COC(=O)Cc1[nH]n(-c2nc3ccccc3s2)c(=O)c1C(C)=Nc1ccc(OC)cc1 | 12.5% (inactive)
CC(CCn1cccn1)NC(=O)CCc1nnc(CCc2ccccc2)o1 (stereo unspecified) | 3.4% (inactive)
N#Cc1ccc(C2=CC(=O)C[C@H](c3ccc(Cl)cc3)C2)cc1 | -1.65% (inactive)
